This note sets out measurements from PubChem BioAssay AID1362 (SRMLSC, 2008).

The nature of the assay: growth inhibition of WT strain, primary screen, mitochondrial fusion inhibitor project, WT and mutant strains, chemical genetic (AID 1362). The note with it: mitochondrial fusion phenotypic screen, at 10 µM.
Setting [1] is: WT strain, growth inhibition, stronger effect = higher value.

Among all 190,000 compounds or so, about 4,000 (2.1%) were called active. Rule as the data show it: active = inhibition above about 58%; inactive = the rest, inconclusive results apart; tested in S. cerevisiae. Many of the other results were omitted from the sample, so actives are more common in it than they were.

As for `CCOCCCNC(=S)N1CCC(NC(=O)C2CCCCC2)CC1`, the inhibition (usually the relative decrease from the control value, in per cent) under setting [1] is 6.14% (inactive) and the inhibition (mutant strain inhibition) worked out at 2.16%.
Take `CCOC(=O)C1=C(c2ccc(OC)cc2)C(=O)c2ccccc2C1=O`: the inhibition is, setting by setting: under setting [1], 68.3% (active); (mutant strain inhibition) 20.7%.
Regarding `CCOC(=O)c1ccccc1NS(=O)(=O)c1ccc(OC)cc1`, the inhibition under setting [1] was 38% (inactive) and the inhibition (mutant strain inhibition) stood at 30.7%.
The matching figures for `Clc1ccc(C2=CSC3=Nc4cccc5cccc(c45)N23)cc1`: 61% (active) and 25.3%.
On to `COc1cccc(N2CCN(C(=O)Nc3ccc4c(c3)NC(=O)CO4)CC2)c1`, for which the inhibition is, setting by setting: under setting [1], 43.7% (inactive); (mutant strain inhibition) 41.7%.
Take `COc1ccccc1/C=N\Nc1cc(C)nc(-n2nc(C)cc2C)n1`: the inhibition under setting [1] was 69.1% (active) and the inhibition (mutant strain inhibition) was found to be 28.4%.
Regarding `Cc1c(NC(=S)NCc2ccc(F)cc2)cccc1[N+](=O)[O-]`, the inhibition was 5.62% (inactive) under setting [1] and 3.03% (mutant strain inhibition).
With `COc1cccc(NC(=O)COC(=O)CCOc2ccccc2OC)c1`, the inhibition is -0.47% (inactive) under setting [1] and -4.38% (mutant strain inhibition).
On the same counts, the results for `Cc1noc(COc2ccccc2OCc2onc(C)c2Cl)c1Cl` are 64% (active) and 31.8%.
In the case of `O=C(O)CSc1nccc2ccccc12`, the inhibition runs as follows: under setting [1], -2.02% (inactive); (mutant strain inhibition) -7.45%.
`Cc1ccc(OCC(=O)Nc2ccc(S(=O)(=O)Nc3ccccn3)cc2)cc1`: the inhibition under setting [1] is -2.17% (inactive) and the inhibition (mutant strain inhibition) came to -9.5%.
Consider `CC(=O)Nc1ccccc1OC(C)C(=O)N1CCC(C)CC1` (stereo unspecified), for which the inhibition under setting [1] is -7.46% (inactive) and the inhibition (mutant strain inhibition) is 7.56%.
The matching figures for `COCCn1c(Cc2cccn2C)nnc1SCC(=O)Nc1nccs1`: 1.47% (inactive) and 4.94%.
As to `CCCCc1nc(NCc2ccccc2)c(C#N)c2c1CCCC2`, the inhibition reads like this: under setting [1], -9.79% (inactive); (mutant strain inhibition) 2.15%.
The matching figures for `Nc1ccc(Nc2ccccc2)cc1`: 74.9% (active) and 46%.
On the same counts, the results for `COC(=O)CSc1nccc(-c2cccs2)n1` are -15.2% (inactive) and 12.6%.
Take `CCC1(CC)Cc2ccccc2-c2nc3ccccc3c(=O)n21`: the inhibition was -30.3% (inactive) under setting [1] and 0.33% (mutant strain inhibition).
Turning to `O=C(NNC(=O)C1CCN(c2ncccn2)CC1)c1ccccc1`, the inhibition under setting [1] was -10.9% (inactive) and the inhibition (mutant strain inhibition) came to -13.4%.
The matching figures for `S=C(NCCc1ccccc1)NCc1ccccc1Cl`: 62% (active) and 35.9%.
On the same counts, the results for `C/C(=C\C(=O)c1cccnc1)Nc1ccc(C)c(C)c1` are 21.1% (inactive) and 23%.
Turning to `COc1ccc(CC2(CO)CCN(Cc3cnn(C)c3)CC2)cc1`, the inhibition runs as follows: under setting [1], 12.1% (inactive); (mutant strain inhibition) -0.62%.
The matching figures for `CC(=O)c1ccc(N2CCN(CC(=O)Nc3ccccc3N3CCOCC3)CC2)cc1`: -16% (inactive) and 4.64%.
On the same counts, the results for `Oc1ccc(CNc2ccccc2O)cc1` are 62% (active) and 57.4%.
Consider `CC(=O)NCC(=O)N(Cc1ccco1)C1(C(=O)NC2CCCC2)CCCCC1`, for which the inhibition is -0.52% (inactive) under setting [1] and 10.2% (mutant strain inhibition).
Turning to `C/C(=N\NC(=O)c1cccc(N2CCCC2=O)c1)c1ccc(N)cc1`, the inhibition was -2.44% (inactive) under setting [1] and -3.4% (mutant strain inhibition).
`O=C(CN1C(=O)/C(=C\c2ccc(C(F)(F)F)cc2)Sc2ccccc21)NCc1ccco1`: the inhibition reads like this: under setting [1], 49% (inactive); (mutant strain inhibition) 3.15%.
`CC(=O)Nc1ccc(S(=O)(=O)N(C)c2ccc(OCC(=O)OCC(=O)N3CCCCC3)cc2)cc1`: the inhibition is, setting by setting: under setting [1], 0.1% (inactive); (mutant strain inhibition) -22.2%.
On the same counts, the results for `COCCN(C(=O)C(C)C)c1nnc(-c2ccc(C(C)(C)C)cc2)s1` are 59% (active) and 10%.
The matching figures for `O=C1OC(OC(=O)c2ccccc2Br)C(N2CCOCC2)=C1Cl` (stereo unspecified): -3.78% (inactive) and 5.3%.
Take `C/C(=N\NC(=S)NCc1ccccc1)C1CCCCC1`: the inhibition is 47.2% (inactive) under setting [1] and 53.3% (mutant strain inhibition).
The matching figures for `Cc1ccc(S(=O)(=O)CCC(=O)OCc2ccccc2)cc1`: 0.5% (inactive) and 13.9%.
Turning to `CSC1=N/C(=C\C=C\c2cccs2)C(=O)S1`, the inhibition under setting [1] was 70.3% (active) and the inhibition (mutant strain inhibition) came to 37.4%.
On the same counts, the results for `c1cncc(-c2nnc3n2C2(CCCCC2)Cc2ccccc2-3)c1` are 11.9% (inactive) and 5.15%.
The matching figures for `O=C1c2ccccc2NC(c2ccccc2O)N1NS(=O)(=O)c1ccccc1` (stereo unspecified): -6.26% (inactive) and -11.6%.
The matching figures for `CN(C)c1ccc(/C=N/NC(=O)C(O)c2ccc(Br)cc2)cc1` (stereo unspecified): -4.38% (inactive) and 1.15%.
With `Cc1ccc(-n2c(SCC(=O)Nc3ncc(Cl)cc3Cl)nc3ccccc32)cc1`, the inhibition under setting [1] is 74.2% (active) and the inhibition (mutant strain inhibition) was 43.6%.
On the same counts, the results for `NC(=O)c1ccc(NC(=O)COC(=O)C(Cc2ccccc2)NC(=O)c2ccccc2)cc1` (stereo unspecified) are -21.4% (inactive) and -11.6%.
For the compound `COc1ccc(NC(C)=O)cc1NC(=O)CN1CCN(c2ccccn2)CC1`, the inhibition is, setting by setting: under setting [1], -13.6% (inactive); (mutant strain inhibition) -9.7%.
For the compound `COCCNC(=S)N(Cc1cccnc1)Cc1ccc(OC)c(OC)c1`, the inhibition was 0.04% (inactive) under setting [1] and 0% (mutant strain inhibition).
The matching figures for `Cc1cc(-c2csc(N)n2)c(C)n1Cc1ccccc1`: 12% (inactive) and 5.79%.
The matching figures for `CN(CCC#N)c1ncnc2scc(-c3ccccc3)c12`: 23.5% (inactive) and 28.2%.
On to `Cc1cccc(C(=O)NCC(=O)OCC(=O)N2CC3(C)CC2CC(C)(C)C3)c1` (stereo unspecified), for which the inhibition under setting [1] was -4.43% (inactive) and the inhibition (mutant strain inhibition) is 5.06%.
As to `COc1ccc(NC(=O)c2nc(-n3nc(C)cc3C)ccc2Cl)cc1Cl`, the inhibition under setting [1] is 5.72% (inactive) and the inhibition (mutant strain inhibition) turned out to be -16.9%.
